Rows were chosen to be rich in hits. Some 9.5% of all compounds tested hit in one or more screens of this group.
Tau FP inhib – inhibitors of human tau fibril formation; K18 P301L tau heparin fibrillization, Alexa594 FP, 6 h; P10636; Potency, µM (series often up to 57.7 µM), for inactives: at the top dose activity, negative = inhibition, most hits filed as inhibitors; 280,000 tested, 0.39% active; AID 1468; further: nearly all actives have a fitted effect of over 55% in size
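Human K18 P301L fragment (15 uM unlabeled plus 0.24 uM Alexa 594-labeled) in 100 mM sodium acetate pH 7 with compound, aggregation induced by 20 uM heparin for 6 hr at 37 C. ThT (30 uM) added for 1 hr, then Alexa 594 FP read.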
Tau ThT inhib – inhibitors of human tau fibril formation, thioflavin T binding; Potency, µM (titrated, usually from 57.4 µM), for the others: at the top dose activity, negative = inhibition, most hits filed as inhibitors; P10636; 270,000 tested, 2.1% active; recombinant tau K18 P301L, heparin-induced fibrillization, ThT fluorescence; further: nearly all actives have a fitted effect of over 55% in size
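Heparin-induced (20 uM) aggregation of recombinant human K18 P301L tau, 15 uM unlabeled with 0.24 uM labeled, pH 7 acetate buffer, 6 hr at 37 C with compound. Fibrils quantified by 30 uM ThT fluorescence after 1 hr ambient incubation.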
HPGD inh – inhibitors of human 15-hydroxyprostaglandin dehydrogenase (HPGD); purified HPGD, NADH fluorescence kinetic, PGE2 substrate; 150,000 tested, 4.3% active; Potency, µM, for inactives: at the highest dose activity change, negative = inhibition, most hits filed as inhibitors; active means well fitted inhibition curve with a large enough effect, not every such curve was filed as active; inconclusive means small, poorly fitted or top-dose-only effect, or another doubt; inactive means no such curve, though single readings can be large or run the other way
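NADH formation kinetics: reaction with 30 uM PGE2 and 1 mM NAD+ (final), 20 nM enzyme, Tris-HCl pH 8 with Tween 20, after 15 min compound preincubation at room temperature. Fluorescence change, last versus first of five reads.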
ALDH1A1 block – blocks purified human ALDH1A1 activity. Purified ALDH1A1, NADH fluorescence, propionaldehyde substrate. P00352. AID 1030. 220,000 tested, 7.3% active. Potency, µM (doses to about 75.3 µM), for inactives: at the highest dose activity, negative = inhibition, usual class: inhibitors; active means well fitted inhibition curve with a large enough effect, not every such curve was filed as active; inconclusive means small, poorly fitted or top-dose-only effect, or another doubt; inactive means no such curve, though single readings can be large or run the other way;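 further: plate controls were no enzyme wells and a reference inhibitor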
Target sequence (P00352 whole entry, looked up): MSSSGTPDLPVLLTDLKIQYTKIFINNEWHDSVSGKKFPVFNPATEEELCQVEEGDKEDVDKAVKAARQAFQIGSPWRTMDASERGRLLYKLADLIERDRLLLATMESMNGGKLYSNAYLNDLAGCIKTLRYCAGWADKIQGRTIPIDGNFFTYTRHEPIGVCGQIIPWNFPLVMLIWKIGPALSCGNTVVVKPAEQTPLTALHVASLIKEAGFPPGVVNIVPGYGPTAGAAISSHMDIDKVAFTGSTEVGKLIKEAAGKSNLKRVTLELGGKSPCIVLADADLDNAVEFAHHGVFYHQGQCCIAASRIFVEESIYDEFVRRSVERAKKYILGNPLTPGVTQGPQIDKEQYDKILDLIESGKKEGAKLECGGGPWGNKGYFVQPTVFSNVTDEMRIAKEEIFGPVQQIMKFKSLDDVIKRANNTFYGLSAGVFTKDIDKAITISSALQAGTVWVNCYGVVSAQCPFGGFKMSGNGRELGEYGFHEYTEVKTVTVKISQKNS
Tau fluor counter – counter-screen for tau fibril formation inhibitors. tau K18 P301L Alexa594 fluorescence, heparin fibrillization. Potency, µM (titrated, usually from 57.7 µM), inactives show at the top dose activity change, negative = decrease. 280,000 tested, 0.93% active; further: nearly all actives have a fitted effect of over 55% in size
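Human tau K18 P301L (15 uM unlabeled, 0.24 uM Alexa 594-labeled) in 100 mM sodium acetate pH 7 with 20 uM heparin, 6 hr at 37 C. ThT 30 uM added, 1 hr ambient; Alexa 594 FP and total fluorescence read at 555/632 nm.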
NPSR antagonist – blocks cAMP signaling of the human neuropeptide S receptor | Q6W5P4 | CHO-NPSR cells, cAMP TR-FRET, antagonist mode | Potency, µM (highest dose often 38.3 µM), for inactives: top-dose activity change, negative = inhibition, most hits filed as inhibitors | 220,000 tested, 1% active | AID 1461; further: nearly all actives have a fitted effect of over 50% in size
Active calls of the source: *; u = inconclusive; x = no result given; [ ] = another dose, or the depositor's remark. Unless noted, the call rests on the fitted dose curve; in most records, active means well fitted curve in the direction sought with a large enough effect; inconclusive means small, poorly fitted or top-dose-only effect, or another doubt; inactive means no such curve, though single readings can be large; an effect the other way counts as inactive or inconclusive. Unless noted, on the % scale 0 is the no-effect control and ±100 the full control effect; potency means the concentration at half of the fitted maximal effect.

SMILES | Tau FP inhib | Tau ThT inhib | HPGD inh | ALDH1A1 block | Tau fluor counter | NPSR antagonist
CCC(=O)c1ccc(N2CCCCCC2)c(F)c1 | 1% | u | 16µM* | u | -18% | -10%[46.1 µM]
Cn1c(Cc2nc(-c3cnccn3)no2)nnc1SCC(=O)Nc1ccccc1 | -2% | -15% | x | x | -13% | -10%[7.67 µM]
COc1ccc(C2C(C(=O)N3CCCCC3)CC(=O)N2c2ccc(OC)cc2)cc1 (stereo not drawn) | -12% | -6% | -9% | 14µM* | -15% | -10%[46.1 µM]
CC1=NN(c2ccccc2)C(=O)/C1=C/C=C/c1ccccc1 | u | 16µM* | -11% | u | u | -49%
COC(=O)c1c(CSc2ccc(Cl)cc2)noc1C(=O)NCc1ccco1 | 7% | -12% | 22µM* | u | -23% | -23%[46.1 µM]
COc1ccc(Cl)cc1NC(=O)CSc1nc(-c2ccco2)cc(C(F)(F)F)n1 | -18% | -11% | x | x | u | x
O=C(NNC(=S)NC(=O)c1ccccc1[N+](=O)[O-])c1ccccc1 | -1% | -12% | -2% | -4% | -2% | 18%[46.1 µM]
O=C(NCc1ccco1)C1CCN(C(=O)N2CCOc3ccc(Cl)cc32)CC1 | u | 20µM* | x | x | u | x
COc1ccccc1N1CCN(/N=C/c2cccc(O)c2)CC1 | 14% | -15% | x | u | -5% | 7%
COc1cccc(/C=N/NC(N)=S)c1OCc1ccccc1Cl | -1% | -2% | -13% | 12% | -6% | -37%
CCCC[n+]1ccn(C2=C([O-])c3ccccc3C(=O)/C2=N\S(=O)(=O)c2ccc(Cl)cc2)c1 | u | 11µM* | x | x | u | u
Cn1c(=O)c2c(nc(CN3CCN(C(=O)c4ccco4)CC3)n2CCc2ccccc2)n(C)c1=O | -9% | -19% | -10% | 13µM* | -10% | -19%[46.1 µM]
COC(=O)Cn1cc(/C=N/NC(=O)COc2cccc3cccnc23)c2ccccc21 | 3% | u | -14% | u | -20% | 17%
COc1ccc(NC(=S)Nc2ccc(OC(F)F)cc2)cn1 | -9% | -8% | x | 1% | -22% | -5%
COc1ccccc1NC(=O)Cn1c(=O)n(CC(=O)NCc2ccccc2Cl)c(=O)c2sccc21 | u | 15% | x | x | 0% | x
Cc1ccc(C)c(NC(=S)NNC(=O)c2csc3c2CCCC3)c1 | 1% | u | -11% | 8.9µM* | -19% | -17%[46.1 µM]
Cc1nnc(C)n1/N=C/c1ccc(O)cc1 | -8% | -10% | -13% | -5% | -5% | -1%[46.1 µM]
CCCCCCCCCCCCOCC1CO1 (stereo not drawn) | x | x | -4% | u | x | x
CCc1nc2c(sc3nc4c(cc32)COC(C)(C)C4)c(=O)n1Cc1ccco1 | 9% | -14% | -27% | 2.5µM* | -5% | u
O=C(Cc1cn2ccsc2n1)Nc1nc2c(s1)CN(Cc1ccccc1)CC2 | u | u | -9% | 10µM* | -13% | -4%[46.1 µM]
CC(=O)Nc1cccc(-c2csc(Nc3ncccn3)n2)c1 | -1% | u | x | u | -20% | 5%
COc1ccc(NC2=C(c3ccc(OC)cc3)C(=O)c3ccccc32)cc1 | u | u | -8% | 14% | u | 5%
Cc1ccc(C)n1-c1ccc(C(=O)NCC2CCCO2)cc1 (stereo not drawn) | -1% | u | 8.9µM* | -10% | -1% | 2%[46.1 µM]
CCOC(=O)C(=O)Nc1cc([N+](=O)[O-])ccc1C | 0% | -3% | -4% | u | -5% | 15%
CC(C)Cc1c2c([nH]c(=S)c1C#N)CCCC2 | -2% | -11% | 22µM* | -8% | -1% | -20%
O=C1OCCC1Sc1ncnc2sc3c(c12)CCC3 (stereo not drawn) | 1% | -1% | -19% | -7% | 4% | 4%[46.1 µM]
